# The source made the active and inactive calls. Unless noted, how the calls were made is not given here.
# Experiments:
# [1] = test system: Wnt5a (protein binding on small-molecule microarray); assay: Wnt5a binders on small-molecule microarray, primary screen, biophysical, 635/667 nm fluorescence (AID 1142); settings: 635 nm fluorescence, higher = more signal;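 further: fluorescence read at 667 nm with signal to noise per printed feature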
# [2] = cell viability in Huh7 cells, primary screen, cytotoxicity control for HCV replication inhibitor project, CellTiter-Glo luminescence, basal, 48 h (AID 1143); settings: Huh7 HCV replicon, higher = more signal, called active from +8 up or from −8 down;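 further: Huh7 hepatoma cells carrying a hepatitis C replication reporter with no stimulus; test concentration not given here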
# [3] = P. aeruginosa biofilm formation inhibitors, primary screen, PAO1 strain, BacTiter-Glo luminescence, LB-PBS (AID 1144); settings: 12 h, higher = more signal
# [4] = CREB reporter modulators without forskolin, primary screen, cell-based, PC12, CRE-LacZ reporter, unstimulated (AID 1145); settings: no forskolin, luminescence, 4.5 h, higher = more signal, called active from +8 up or from −8 down
# [5] = CREB reporter modulators under forskolin, primary screen, cell-based, PC12, CRE-LacZ reporter, forskolin-stimulated (AID 1146); settings: luminescence, 4.5 h, higher = more signal, called active from +8 up or from −8 down;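 further: PC12 cells with 6xCRE LacZ reporter stimulated by forskolin 10 µM; beta-galactosidase reporter signal reflecting CREB driven transcription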
# [6] = biological target: Streptavidin (Streptomyces avidinii) (UniProt P22629); assay: streptavidin binders on small-molecule microarray, primary screen, artefact control for SMM compound annotation, biophysical, 635/667 nm fluorescence (AID 1147); settings: streptavidin binding, higher = more signal;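 further: signal reflects streptavidin binding to arrayed compounds as a control protein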
# Sequence of Streptavidin (Streptomyces avidinii) (P22629 whole entry, looked up): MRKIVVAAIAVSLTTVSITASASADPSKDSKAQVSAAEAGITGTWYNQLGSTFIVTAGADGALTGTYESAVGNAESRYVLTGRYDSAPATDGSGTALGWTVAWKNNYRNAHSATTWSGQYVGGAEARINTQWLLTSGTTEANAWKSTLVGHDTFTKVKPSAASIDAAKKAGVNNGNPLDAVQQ
# [7] = small-molecule binders of probe aInhba, primary screen, biochemical, small-molecule microarray, 635/667 nm fluorescence (AID 1148); settings: higher = more signal;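 further: score merges 667nm spot fluorescence with signal-to-noise for antibody binding to printed compounds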
# [8] = biological target: Torsin-1A (Homo sapiens) (UniProt O14656); assay: torsin A binders from cell lysate, primary screen, small-molecule microarray, wild-type, 635/667 nm (AID 1149); settings: COS7 hTOR1A-WT lysate, 635 nm fluorescence, higher = more signal
# Sequence of Torsin-1A (Homo sapiens) (O14656 whole entry, looked up): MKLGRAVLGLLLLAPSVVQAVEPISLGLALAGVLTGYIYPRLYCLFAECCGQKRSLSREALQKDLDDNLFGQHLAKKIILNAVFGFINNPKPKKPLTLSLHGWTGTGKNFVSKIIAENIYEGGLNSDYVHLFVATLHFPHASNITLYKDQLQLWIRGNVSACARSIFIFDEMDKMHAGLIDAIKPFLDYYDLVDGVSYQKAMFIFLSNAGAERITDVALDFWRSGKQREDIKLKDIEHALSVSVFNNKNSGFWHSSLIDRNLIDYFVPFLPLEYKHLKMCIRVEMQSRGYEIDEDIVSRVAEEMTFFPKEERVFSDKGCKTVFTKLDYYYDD
# [9] = biological target: Torsin-1A (Homo sapiens) (UniProt O14656); assay: small-molecule binders of mutant TOR1A in lysate, primary screen, cell lysate, small-molecule microarray, COS7 lysate, 635/667 nm fluorescence (AID 1150); settings: COS7 hTOR1A mutant lysate, 635 nm fluorescence, higher = more signal;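 further: score pools 667 nm emission and signal to noise measuring lysate protein binding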
# [10] = test system: Sonic hedgehog protein (Shh); assay: small-molecule binders of Shh protein, primary screen, biochemical, small-molecule microarray, 635/667 nm fluorescence (AID 1151); settings: small-molecule microarray binding, 635 nm fluorescence; higher = more signal;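 further: Shh protein binding to compounds spotted on small-molecule microarray slides; score combines spot fluorescence intensity with signal-to-noise across triplicate slides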
# [11] = E. coli DRC41 culture turbidity changes, primary screen, E. coli filamentation inducer project, strain DRC41, OD650, 48 h (AID 1152);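 further: E. coli MC1000 strain DRC41 lacking acrAB efflux pump and sulA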; settings: E. coli DRC41 (acrAB sulA), higher = more signal, called active from +8 up or from −8 down
# [12] = small-molecule binders of probe aLefty1, primary screen, biochemical, small-molecule microarray, 635/667 nm fluorescence (AID 1153); settings: higher = more signal;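 further: score merges spot fluorescence with signal-to-noise ratio from the scanned slide images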
# [13] = PSAC antagonists in infected red cells, primary screen, cell-based, P. falciparum Indochina, OD700, 1 h (AID 1154); settings: P. falciparum Indochina infected RBC osmotic lysis, higher = more signal, called active from +8 up or from −8 down
# [14] = PSAC antagonists in infected red cells, primary screen, cell-based, P. falciparum Indochina, OD700, 2 h (AID 1155);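 further: lysis reports solute entry through the parasite surface anion channel PSAC; channel blockers reduce lysis of infected cells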; settings: P. falciparum Indochina infected erythrocytes, osmotic lysis OD700; higher = more signal, called active from +8 up or from −8 down
# [15] = osmotic lysis modulators in infected erythrocytes, primary screen, PSAC antagonist project, cell-based, P. falciparum Indochina, OD700, 3 h (AID 1156); settings: higher = more signal, called active from +8 up or from −8 down
# [16] = PSAC antagonists in infected red cells, primary screen, cell-based, P. falciparum Indochina, OD700, 18 h (AID 1157); settings: P. falciparum Indochina infected erythrocytes, osmotic lysis OD700, 18 h; higher = more signal, called active from +8 up or from −8 down
# [17] = modulators of S6 phosphorylation in cells, primary screen, cell-based, A549, cytoblot, luminescence, serum-stimulated (AID 1158); settings: A549 phospho-S6 cytoblot, 5 h, higher = more signal;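 further: serum-stimulated A549 lung adenocarcinoma cells; signal is phosphorylated S6 detected by cytoblot immunostaining with HRP secondary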
# [18] = biological target: NADPH oxidase 2 (Homo sapiens) (UniProt P04839); assay: NOX2-dependent H2O2 signal modulators, primary screen, NOX inhibitor project, cell-based, HEK293-NOX2, PMA-stimulated, Amplex Red fluorescence (AID 1159); settings: 45 min, higher = more signal, called active from +8 up or from −8 down; further: test concentration not given here
# Sequence of NADPH oxidase 2 (Homo sapiens) (P04839 whole entry, looked up): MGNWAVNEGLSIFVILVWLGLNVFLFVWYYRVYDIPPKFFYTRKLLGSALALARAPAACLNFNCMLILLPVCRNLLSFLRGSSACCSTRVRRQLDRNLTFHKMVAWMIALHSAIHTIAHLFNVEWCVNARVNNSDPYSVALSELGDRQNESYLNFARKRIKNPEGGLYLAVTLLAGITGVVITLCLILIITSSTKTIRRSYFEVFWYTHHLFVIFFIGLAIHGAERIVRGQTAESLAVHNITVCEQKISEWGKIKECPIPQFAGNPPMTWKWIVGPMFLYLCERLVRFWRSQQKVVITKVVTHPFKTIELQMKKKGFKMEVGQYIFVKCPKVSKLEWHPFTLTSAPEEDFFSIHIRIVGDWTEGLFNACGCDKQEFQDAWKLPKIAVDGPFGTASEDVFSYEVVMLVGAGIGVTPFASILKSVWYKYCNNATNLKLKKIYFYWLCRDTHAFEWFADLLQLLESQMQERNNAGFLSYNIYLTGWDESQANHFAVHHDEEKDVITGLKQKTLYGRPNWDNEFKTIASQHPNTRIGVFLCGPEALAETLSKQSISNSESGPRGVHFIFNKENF
# [19] = biological target: NADPH oxidase 4 (Homo sapiens) (UniProt Q9NPH5); assay: NOX4-dependent H2O2 signal modulators, primary screen, NOX inhibitor project, cell-based, HEK293-NOX4, tetracycline-induced, Amplex Red fluorescence (AID 1160); settings: 45 min, higher = more signal, called active from +8 up or from −8 down
# Sequence of NADPH oxidase 4 (Homo sapiens) (Q9NPH5 whole entry, looked up): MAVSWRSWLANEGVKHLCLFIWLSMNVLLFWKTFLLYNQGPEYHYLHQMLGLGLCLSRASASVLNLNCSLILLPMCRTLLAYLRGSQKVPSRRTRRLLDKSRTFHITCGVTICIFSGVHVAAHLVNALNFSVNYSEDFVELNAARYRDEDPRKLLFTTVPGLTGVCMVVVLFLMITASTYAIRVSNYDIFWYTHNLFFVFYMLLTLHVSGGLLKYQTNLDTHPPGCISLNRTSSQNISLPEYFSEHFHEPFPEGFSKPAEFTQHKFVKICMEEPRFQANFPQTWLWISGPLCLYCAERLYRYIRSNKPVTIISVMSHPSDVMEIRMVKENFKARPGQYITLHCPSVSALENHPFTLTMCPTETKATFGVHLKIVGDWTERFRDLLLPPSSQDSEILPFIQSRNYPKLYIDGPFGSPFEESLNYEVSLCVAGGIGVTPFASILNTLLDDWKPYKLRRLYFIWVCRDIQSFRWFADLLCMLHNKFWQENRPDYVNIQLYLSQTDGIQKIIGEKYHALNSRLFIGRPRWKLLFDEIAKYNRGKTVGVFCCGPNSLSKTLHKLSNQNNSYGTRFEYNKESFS
# [20] = biological target: NADPH oxidase 5 (Homo sapiens) (UniProt Q96PH1); assay: NOX5-dependent H2O2 signal modulators, primary screen, NOX inhibitor project, cell-based, HEK293-NOX5, Amplex Red fluorescence (AID 1161); settings: HEK293-NOX5, ionomycin, 45 min, higher = more signal
# Sequence of NADPH oxidase 5 (Homo sapiens) (Q96PH1 whole entry, looked up): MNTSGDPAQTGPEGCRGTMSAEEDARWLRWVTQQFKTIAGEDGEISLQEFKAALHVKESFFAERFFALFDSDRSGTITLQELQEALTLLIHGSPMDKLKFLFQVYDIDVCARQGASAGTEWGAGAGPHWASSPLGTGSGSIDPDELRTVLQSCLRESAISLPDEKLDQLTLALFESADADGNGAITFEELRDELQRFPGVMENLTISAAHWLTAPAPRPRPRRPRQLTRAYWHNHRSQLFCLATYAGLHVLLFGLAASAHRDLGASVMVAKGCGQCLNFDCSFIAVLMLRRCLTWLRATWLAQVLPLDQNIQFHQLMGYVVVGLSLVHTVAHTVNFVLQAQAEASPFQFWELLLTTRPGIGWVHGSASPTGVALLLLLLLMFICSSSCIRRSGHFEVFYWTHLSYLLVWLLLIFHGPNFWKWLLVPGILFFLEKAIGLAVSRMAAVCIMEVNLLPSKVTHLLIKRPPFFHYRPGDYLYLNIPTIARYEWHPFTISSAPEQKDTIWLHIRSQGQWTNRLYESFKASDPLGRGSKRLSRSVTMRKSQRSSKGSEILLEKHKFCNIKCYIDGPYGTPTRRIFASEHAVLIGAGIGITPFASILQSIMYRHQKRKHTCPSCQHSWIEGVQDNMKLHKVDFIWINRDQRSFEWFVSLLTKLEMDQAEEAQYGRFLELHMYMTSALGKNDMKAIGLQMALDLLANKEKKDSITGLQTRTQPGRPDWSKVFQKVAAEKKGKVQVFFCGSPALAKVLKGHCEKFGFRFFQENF
SMILES,composite z-score [1],z-score [2],z-score [3],z-score [4],z-score [5],composite z-score [6],composite z-score [7],composite z-score [8],composite z-score [9],composite z-score [10],z-score [11],composite z-score [12],z-score [13],z-score [14],z-score [15],z-score [16],z-score [17],z-score [18],z-score [19],z-score [20]
CC(C)C(CO)N1C(=O)[C@@H]2C3C(=O)OCCC/C=C\[C@H]3OC23C=CCN(Cc2ccccc2)C(=O)[C@@H]13 (stereo not given in full),0.0204,-0.294 (inactive),2.31 (inactive),0.601 (inactive),0.312 (inactive),-1.14,0.0212,0.662,0.825,0.855,0.83 (inactive),-0.0035,1.12 (inactive),0.405 (inactive),1.12 (inactive),0.503 (inactive),0.186,1.25 (inactive),0.838 (inactive),2.26
NC(=O)N1C(=O)C2C(C1=O)C1C=C(CCCO)C2C(c2ccc(CN3CCCC3)cc2)N1Cc1cc2c(cc1Br)OCO2 (stereo not given),-0.0793,-1.34 (inactive),-0.607 (inactive),-0.205 (inactive),-0.274 (inactive),-0.0077,-0.322,0.283,0.479,1.13,-0.272 (inactive),-0.276,1.69 (inactive),0.446 (inactive),0.604 (inactive),0.211 (inactive),0.106,-1.07 (inactive),0.731 (inactive),0.46
CC(C)(C)N1CC=CC23O[C@@H]4C=CCCOC(=O)C4[C@H]2C(=O)N(CCCCCCO)[C@@H]3C1=O (stereo not given in full),-0.515,0.451 (inactive),0.595 (inactive),-0.0899 (inactive),-0.254 (inactive),-0.703,-0.0933,-1.15,-1.29,0.833,0.0094 (inactive),0.365,0.683 (inactive),0.181 (inactive),0.639 (inactive),0.233 (inactive),1.78,0.882 (inactive),-0.0325 (inactive),2.08
CC(=O)OCC1C2CC[C@H]3C(OCc4ccc(F)cc4C(F)(F)F)OC[C@]4(C)[C@H]3C2=C(CN4C(=O)OC(C)(C)C)[C@H](C)C1COC(C)=O (stereo not given in full),1.21,-1.87 (inactive),-0.212 (inactive),0.0075 (inactive),1.85 (inactive),1.16,0.196,-0.172,1.67,-1.24,-2.4 (inactive),0.498,1.07 (inactive),0.678 (inactive),1.04 (inactive),0.593 (inactive),-0.239,-0.896 (inactive),-2.29 (inactive),-1.51
COC(=O)[C@@]1(Cc2ccc(F)cc2)[C@H]2c3cc(C(=O)N4CCCC4)n(CCc4ccccn4)c3C[C@H]2CN1C(=O)c1ccccc1,-0.0942,-0.619 (inactive),-0.237 (inactive),2.87 (inactive),0.245 (inactive),0.478,0.0889,-0.226,0.783,0.208,-1.04 (inactive),0.413,1.8 (inactive),0.408 (inactive),0.394 (inactive),0.446 (inactive),-0.697,0.557 (inactive),-0.279 (inactive),-0.188
CC(C)C(=C=CC[C@H](O)c1ccccc1OCCO)C[C@H](O)COCc1ccccc1,-0.042,-2.03 (inactive),0.297 (inactive),16 (active),-0.0014 (inactive),-0.266,-0.101,-0.0509,1.12,0.0553,-0.188 (inactive),-0.174,13.2 (active),2.13 (inactive),1.54 (inactive),1.21 (inactive),-0.181,-1.34 (inactive),-1.44 (inactive),-2.38
C=CC[C@@]1(C(=O)OC)N=C(c2ccc(OCCCO)cc2)O[C@@H]1c1ccccc1N=[N+]=[N-],0.938,-3.5 (inactive),-1.57 (inactive),1.79 (inactive),-0.775 (inactive),-0.195,0.286,0.288,0.672,2.02,0.0465 (inactive),0.398,30.6 (active),27.4 (active),4.11 (inactive),5.12 (inactive),0.581,-0.471 (inactive),1.43 (inactive),-0.0237
O=C1NC(=O)C2C1C=CC(C(O)c1ccc(B(O)O)cc1)N2Nc1ccc(Cl)cc1Cl (stereo not given),-0.0744,-0.245 (inactive),-0.661 (inactive),-0.515 (inactive),0.763 (inactive),1.09,0.0074,-1.22,-0.147,-0.589,-2.48 (inactive),0.199,1.8 (inactive),0.917 (inactive),-0.577 (inactive),0.654 (inactive),-1.07,-2.66 (inactive),-5.04 (inactive),-6.42
[N-]=[N+]=Nc1ccccc1[C@H]1OC(c2ccc(OCCCO)cc2)=N[C@@]1(Cc1ccccc1)C(=O)NCC(O)CO (stereo not given in full),0.96,-2.87 (inactive),-0.48 (inactive),-1.49 (inactive),-1.2 (inactive),0.211,0.121,0.36,0.807,-1.32,0.348 (inactive),0.425,33.6 (active),30.4 (active),0.849 (inactive),8.56 (active),-0.0737,-0.455 (inactive),1.67 (inactive),1.31
C=C(CCCC)/C(=C/C[C@@H](OC(C)=O)c1ccc(CO)o1)c1cnc2ccccc2c1,0.401,-0.257 (inactive),-0.134 (inactive),2.76 (inactive),0.128 (inactive),0.843,0.0536,1.18,1.13,1.39,0.105 (inactive),0.0077,9.2 (active),1.25 (inactive),2.11 (inactive),0.406 (inactive),0.509,-0.383 (inactive),-0.837 (inactive),-0.426
COc1ccc([Si](C)(C)[C@H]2[C@H](CC(=O)N3Cc4ccccc4C[C@H]3CO)O[C@@]3(C(=O)N(C)c4ccccc43)[C@@H]2C)cc1,0.26,-7.33 (inactive),0.458 (inactive),5.61 (inactive),-1.92 (inactive),0.783,0.0342,1.28,1.91,2.07,-0.614 (inactive),0.384,13.2 (active),1.16 (inactive),2.37 (inactive),-0.925 (inactive),0.867,-3.27 (inactive),-1.45 (inactive),-1.91
CN1C(=O)C2C(C3CC3)C=C3CN(Cc4cccc(Cl)c4)[C@@H]([C@@H](O)Cc4ccccc4)C3C2C1=O (stereo not given in full),-0.103,-1.85 (inactive),-0.0257 (inactive),5.58 (inactive),0.349 (inactive),0.599,-0.0221,0.667,0.342,1.78,1.14 (inactive),0.2,8.18 (active),1.25 (inactive),1.57 (inactive),0.918 (inactive),0.775,-0.38 (inactive),0.0765 (inactive),0.168
COc1cc(CO)cc(I)c1O[C@H]1C=C(C(=O)NCCO)C[C@@H]2O[C@H]12,0.815,-4.18 (inactive),-0.583 (inactive),3.65 (inactive),3.07 (inactive),0.717,-0.0589,1.58,0.125,1.59,-0.211 (inactive),0.369,11.1 (active),3.45 (inactive),2.06 (inactive),2 (inactive),0.179,1.46 (inactive),-0.691 (inactive),-6.01
CN(C)CCCCNC(=O)[C@H]1C[C@H]2C(=O)N3CCC[C@H]3C(=O)N2[C@H]1c1cccc(OCCO)c1,-0.202,0.196 (inactive),-1.17 (inactive),0.0043 (inactive),-0.258 (inactive),1.89,-0.0403,-0.107,0.98,1.17,-0.019 (inactive),0.517,2.99 (inactive),0.502 (inactive),0.348 (inactive),0.178 (inactive),-0.0038,0.787 (inactive),1.37 (inactive),0.803
CC(C)C(=C=CC[C@H](O)c1ccccc1OCCO)C[C@H](O)c1cc(Cl)cc(Cl)c1O,0.192,-0.825 (inactive),-0.328 (inactive),14.6 (active),1.59 (inactive),0.855,0.0966,0.786,1.06,1.85,-0.279 (inactive),0.199,19.5 (active),4.2 (inactive),-0.25 (inactive),1.44 (inactive),-0.383,-1.24 (inactive),-1.67 (inactive),-1.88
CCCCCCc1nc(-c2ccc(-c3ccc(Cl)c(Cl)c3)o2)cc2c1[Si](C(C)C)(C(C)C)OC2,-0.905,-5.45 (inactive),-1.51 (inactive),-0.621 (inactive),1.29 (inactive),-1.24,-0.261,-1.83,-0.526,-0.583,0.615 (inactive),-0.193,3.45 (inactive),0.259 (inactive),0.78 (inactive),-0.84 (inactive),1.6,-5.23 (inactive),-4.25 (inactive),-7.11
CCCNC(=O)[C@@]1(Sc2ccc(C)cc2)CC(=O)N(Cc2ccccc2Cl)[C@@H]1c1ccc(CO)cc1I,-0.618,-1.23 (inactive),0.0611 (inactive),0.479 (inactive),1.44 (inactive),-0.255,0.216,-1.61,-1.42,-0.537,0.244 (inactive),1.08,5.36 (inactive),0.773 (inactive),0.206 (inactive),0.303 (inactive),0.009,1.24 (inactive),-1.41 (inactive),1.87
